GPR151 activ – activates the human receptor GPR151; Q8TDV0; PathHunter beta-arrestin GPR151 cells, luminescence; activation, % at 11.2 µM; 650,000 tested, 1% active; in the data active means activation above about 4.9%
MITF primary – blocks human microphthalmia-associated transcription factor; AlphaScreen MITF homodimerization, bead proximity signal; inhibition, % at 2.6 µM; 650,000 tested, 0.91% active; AID 1259374; in the data active means inhibition above about 50%
Target sequence (O75030 whole entry, looked up): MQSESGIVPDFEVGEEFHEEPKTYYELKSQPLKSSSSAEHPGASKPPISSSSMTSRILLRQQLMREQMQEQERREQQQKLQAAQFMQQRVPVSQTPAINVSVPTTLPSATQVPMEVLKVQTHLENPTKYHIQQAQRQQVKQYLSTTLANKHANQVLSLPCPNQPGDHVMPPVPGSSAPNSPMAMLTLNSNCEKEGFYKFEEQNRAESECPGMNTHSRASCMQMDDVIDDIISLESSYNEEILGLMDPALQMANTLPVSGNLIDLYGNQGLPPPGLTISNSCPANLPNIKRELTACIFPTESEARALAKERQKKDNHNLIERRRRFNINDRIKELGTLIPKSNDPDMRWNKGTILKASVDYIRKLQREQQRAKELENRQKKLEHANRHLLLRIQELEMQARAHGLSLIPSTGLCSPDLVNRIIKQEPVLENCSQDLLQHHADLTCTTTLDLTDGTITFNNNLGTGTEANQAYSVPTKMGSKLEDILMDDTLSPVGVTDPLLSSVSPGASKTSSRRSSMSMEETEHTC
FBW7 act – human FBW7 E3 ligase activation, primary screen | 650,000 tested, 0.13% active | normalized activity (activation), % at 26.1 µM | AlphaScreen FBW7–phospho-cyclin E peptide binding, activator screen; in the data active means normalized activity above about 1.9%;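 further: purified mutant Fbw7 with reduced substrate affinity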
TEAD-YAP block – TEAD-YAP interaction inhibition; HEK-TIYL cells, TEAD-Gal4/YAP UAS-luciferase luminescence; inhibition, % at 9.12 µM; 640,000 tested, 1.4% active; AID 1259422; in the data active means inhibition above about 32%
Large screens that a line does not name were inactive. This is a sample that favours compounds with a hit; in the whole collection about 3.5% have one here.

CN1CCN(c2nc(-c3ccc(C(C)(C)C)cc3)nc3ccccc23)CC1	TEAD-YAP block 82
O=c1c2ccccc2c(-c2ccc(Br)cc2)nn1-c1ccccc1	none
Cc1ccc2nc(SCC(=O)Nc3ncc(C)s3)c(C#N)cc2c1	FBW7 act 3.8
CCN(CC)c1ncnc2c1cnn2-c1ccc(Cl)cc1	TEAD-YAP block 70
CCN1C(=O)N(CC)C2OCOC21 (stereo unspecified)	none
COc1cc(C2C3=C(COC3=O)Nc3ccc4ccccc4c32)ccc1O (stereo unspecified)	TEAD-YAP block 56
COc1ccc(C(=O)c2cc([N+](=O)[O-])ccc2N2CCN(C)CC2)cc1	TEAD-YAP block 49.1
COc1cc(Nc2ccn3ncc(-c4ccccc4Cl)c3n2)cc(OC)c1OC	TEAD-YAP block 36.0
OCCC1CCCCN1c1ccnc2c(-c3cccc(O)c3)cnn12 (stereo unspecified)	TEAD-YAP block 95
CCC(C)C(=O)Nc1ccc(-c2nc3ccccc3o2)cc1 (stereo unspecified)	TEAD-YAP block 37.8
c1ccc(-c2ncn(-c3ccc(Nc4cc(-c5cccc(N6CCOCC6)c5)ccn4)cc3)n2)nc1	TEAD-YAP block 78
CCOC(=O)c1ccccc1OCc1cc(C2Nc3ccccc3C(=O)N2c2ccccc2)ccc1OC (stereo unspecified)	none
CSc1ccccc1C(=O)Nc1sc2c(c1C#N)CCN(C(C)=O)C2	TEAD-YAP block 45.9
O=C(c1ccc2c(=O)n(Cc3ccc4c(c3)OCO4)c(=S)[nH]c2c1)N1CCN(c2ccccc2)CC1	none
CCCCOc1ccccc1C(=O)NNC(=S)NC(C)=O	none
Cc1ccc(/C=C2/SC(=S)N(c3ccc(O)c(C(=O)O)c3)C2=O)o1	MITF primary 82.8
CCCc1ccc(-c2ccc(C(=O)Oc3ccccc3F)cc2)nc1	TEAD-YAP block 55.3
OCCNc1nc(N2CCCC2CO)nc2c1ncn2-c1ccccc1 (stereo unspecified)	TEAD-YAP block 55
O=C(O)c1ccc2nc(N3CCCCC3)sc2c1	none
COc1ccc(C(=O)Nc2cnc3ccccc3c2)cc1	TEAD-YAP block 84
COC(=O)c1c(NC(=O)/C=C\C(=O)O)sc(Cc2ccccc2)c1C	TEAD-YAP block 32.4
COc1ccc(-c2csc(NC(=O)Cc3ccc(C)cc3C)n2)c(OC)c1	none
Cc1ccc(-c2c(NCc3cccs3)c(=O)c2=O)cc1	none
O=S(=O)(c1ccc(F)cc1)N1CCn2cccc2C1c1ccc(Br)cc1 (stereo unspecified)	none
CCCCCn1c(N2CCCC2)nc2c1c(=O)[nH]c(=O)n2C	none
CCOC(=O)N1CCN(c2c(NC3CCCCCCC3)c(=O)c2=O)CC1	none
O=C(Cc1ccccc1)Nc1ccnn1C1CCN(Cc2cccc(OCCO)c2)CC1	none
CC(C)CC(=O)N[C@H](C(=O)N[C@H](C(=O)N[C@@H](CC(C)C)[C@@H](O)CC(=O)N[C@@H](C)C(=O)N[C@@H](CC(C)C)[C@@H](O)CC(=O)O)C(C)C)C(C)C	none (no result: TEAD-YAP block)
Nc1cccc(S(=O)(=O)NC2=NCCC2)c1	none
COc1ccc(C(=O)[C@@H]2[C@@H](c3cccnc3)C(C#N)(C#N)[C@H]3C=Cc4ccccc4N23)cc1	TEAD-YAP block 58
Cc1ncn(-c2ccc(Nc3ncc(Br)c(-c4cnn(C)c4)n3)cc2)n1	TEAD-YAP block 69
C(=N\Nc1nc2ccccc2[nH]1)/c1ccccn1	TEAD-YAP block 95
Cc1c(C(=O)N2CCN(c3cccc(Cl)c3)CC2)sc2nc[nH]c(=O)c12	TEAD-YAP block 48
COc1cccc(N=C/C(C(=O)C(F)(F)F)=C(\O)c2cccs2)c1	TEAD-YAP block 82
O=C(O)CNC(=O)CNC(=O)c1ccco1	none
COc1ccc(OC)c(S(=O)(=O)Nc2ccc(C(=O)O)cc2)c1	none
O=C(OCc1ccccc1)/C(=C/c1cccc([N+](=O)[O-])c1)NC(=O)c1ccco1	none
O=C(N/N=C/c1cc(Br)c(Br)s1)c1ccncc1	none
c1ccc(C(CCn2ccnc2)Nc2nncc(-c3ccc4c(c3)OCO4)n2)cc1 (stereo unspecified)	TEAD-YAP block 44.6
COc1cc(Cl)c(C)cc1NC(=O)COC(=O)C(CC(C)C)NC(N)=O (stereo unspecified)	none
COC(=O)c1sccc1NC(=O)c1csc(C)c1-c1ccccc1	TEAD-YAP block 33
CCOc1cc(N2CCOCC2)c(OCC)cc1NS(=O)(=O)c1ccc(F)c(F)c1	TEAD-YAP block 35
O=C(CCC1CCCCC1)Nc1ncc([N+](=O)[O-])s1	none
O=C(NC1CCN(C(=O)Nc2cccc(F)c2)CC1)c1cccc(F)c1	none
O=C(Nc1cc(Cl)ccc1Cl)c1cc(Br)cc(Br)c1O	TEAD-YAP block 34
COc1ccc(C2=CC(c3ccc(OC)cc3OC)n3ncnc3N2)cc1 (stereo unspecified)	TEAD-YAP block 55.5
COc1ccc(/C=C2/SC(=S)N(CCC(=O)O)C2=O)cc1	TEAD-YAP block 57.8
OC1CCC(Nc2nc(NC3CCN(Cc4ccccc4)CC3)c3ncn(-c4ccsc4)c3n2)CC1 (stereo unspecified)	TEAD-YAP block 60
Cn1c(=O)oc2cc(C(=O)c3ccccc3)ccc21	none
COC(=O)C1=C(C)NC2=C(C(=O)CC(c3ccc(OC)cc3)C2)C1c1cccc2ccccc12 (stereo unspecified)	none
CCN(CC)Cc1ccc(C(=O)NCc2cnc3ccccc3c2)c(=O)[nH]1	none
Cc1ccc(-c2cn3ccccc3n2)cc1C	TEAD-YAP block 59
CCN1/C(=C/c2ccc3cc(NC(C)=O)ccc3[n+]2CC)Sc2cc(C)ccc21	none
CN(Cc1ccccc1)C(=O)c1cc(-c2ccccc2O)no1	none
COc1ccc(Cl)cc1NC(=O)c1nnn(CC(=O)Nc2ccccc2C)c1N	none
COc1ccccc1NC(C)C(=O)N/N=C/c1cccc(OC)c1O (stereo unspecified)	none
CC1=C(C)/C(=N\S(=O)(=O)c2ccccc2)C=C(Cl)C1=O	none
Cc1cccc(C)c1NC(=O)C(c1ccc(Cl)cc1)N(Cc1ccco1)C(=O)c1ccc(-n2cnnn2)cc1 (stereo unspecified)	TEAD-YAP block 41
Cc1[nH]c(=O)[nH]c(=O)c1NC(=O)c1sc2nc3ccc(C(C)C)cc3cc2c1N	TEAD-YAP block 78.9
COc1ccc(COC(=O)c2n[nH]c(=O)c3ccccc23)cc1F	none
COc1cc(-c2nc(Nc3cccc(Cl)c3C)c3ccccc3n2)cc(OC)c1OC	none
Cc1ccc2cc3c(nc2c1)OCC(=O)N(Cc1ccccc1)C3	TEAD-YAP block 48
CC(C)NCC(O)COc1ccccc1 (stereo unspecified)	none
CO/N=C(\CSc1ccccc1OC)c1sc2ncnn2c1C	none
Oc1ccc(/C=N/N/C(=N/c2ccccn2)c2ccccn2)c(O)c1	TEAD-YAP block 59
COc1cccc(C(=O)N2c3ccccc3NC(=O)CC2C)c1 (stereo unspecified)	none
COc1ccccc1NC(=S)NC(=O)c1ccccc1OC	TEAD-YAP block 39

Screens deposited in PubChem BioAssay by The Scripps Research Institute Molecular Screening Center.
